What follows are compounds tested on Plasmodium falciparum NF54 asexual blood stage (assay: % inhibition of asexual blood stage proliferation (pLDH); higher = more inhibition). Settings: 20 µM; 72 h.
Summary of the method: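 Using 96-well plates, the screen was run twice on separate occasions with Plasmodium falciparum NF54 ring-stage cultures at 1% haematocrit and 2% parasitaemia. Each culture was exposed to compound at 2 or 20 µM for 72 h at 37 °C under a gas mix of 4% CO2, 3% O2 and 93% N2. After incubation, the parasite lactate dehydrogenase assay was read colorimetrically at 620 nm. From this readout, percent inhibition of asexual proliferation was derived against control wells.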
For `Clc1cc2nc(C3CCNCC3)n(Cc3ccc(CNCCc4cnc[nH]4)cc3)c2cc1Cl`, the “% inhibition of asexual blood stage proliferation” value was 98%. With `O=c1cc(OCc2ccccc2)ccn1Cc1ccccc1` the “% inhibition of asexual blood stage proliferation” value was 51.5%. For `Cc1cc(CCCOc2c(C)cc(-c3noc(C(F)(F)F)n3)cc2C)on1`, the “% inhibition of asexual blood stage proliferation” value was 65.2%. In the case of `CCC(C)n1ncn(-c2ccc(N3CCN(c4ccc(OCC5COC(Cn6cncn6)(c6ccc(Cl)cc6Cl)O5)cc4)CC3)cc2)c1=O` (stereo unspecified), the “% inhibition of asexual blood stage proliferation” value is reported as 83.4%. With `O=C(O)c1ccccc1Sc1ncnc2sc3c(c12)CCC3` the “% inhibition of asexual blood stage proliferation” value was -13.7%. With `Cc1nc(Nc2ccc(F)cc2)nc(N2CCc3ccccc3C2C)c1C` (stereo unspecified) the “% inhibition of asexual blood stage proliferation” value was 73.1%. `NC(=O)c1nccn([C@@H]2O[C@H](CO)[C@@H](O)[C@H]2O)c1=O` was tested, and the “% inhibition of asexual blood stage proliferation” value was 53.8%. `Nc1nc(F)nc2c1ncn2[C@H]1O[C@@H](CO)[C@H](O)[C@@H]1O` was tested, and the “% inhibition of asexual blood stage proliferation” value was 72.4%. `NC(=S)N/N=C/c1ncccc1N` was tested, and the “% inhibition of asexual blood stage proliferation” value was 78.5%. For `CCCC1(C2CC2)c2cc(Cl)ccc2NC(=O)N1C` (stereo unspecified), the “% inhibition of asexual blood stage proliferation” value was 53.6%. For `COc1cc(C(C(=O)NC2CCCCC2)N(C(=O)Cc2c[nH]c3ccccc23)c2ccc(C(C)C)cc2)cc(OC)c1OC` (stereo unspecified), the “% inhibition of asexual blood stage proliferation” value was 71.8%. `Oc1cccc(C(Nc2nccs2)c2ccc3cccnc3c2O)c1` (stereo unspecified) was tested, and the “% inhibition of asexual blood stage proliferation” value was 91.8%. `COc1ccc(C)cc1NC(=O)c1ccc(S(=O)(=O)N2CCCCC2)cc1` was tested, and the “% inhibition of asexual blood stage proliferation” value was 32.8%. In the case of `CCC[C@H](NC(=O)[C@@H]1[C@H]2CCC[C@H]2CN1C(=O)[C@@H](NC(=O)[C@@H](NC(=O)c1cnccn1)C1CCCCC1)C(C)(C)C)C(=O)C(=O)NC1CC1`, the “% inhibition of asexual blood stage proliferation” value is reported as 57%. For `O=C(CSc1nnc(Br)n1-c1ccc(C2CC2)c2ccccc12)Nc1ccc(C(=O)O)cc1Cl`, the “% inhibition of asexual blood stage proliferation” value was 46.7%. For `CC(C)(C)c1ccc(C(Cn2cccc(C(F)(F)F)c2=O)NC2Cc3ccccc3C2)cc1` (stereo unspecified), the “% inhibition of asexual blood stage proliferation” value was 69.1%. `O=C1NC(=O)C(Br)=C1Br` was tested, and the “% inhibition of asexual blood stage proliferation” value was 102%. `CC(C)Nc1nc2cc(Cl)c(Cl)cc2n1[C@H]1O[C@@H](CO)[C@H](O)[C@@H]1O` was tested, and the “% inhibition of asexual blood stage proliferation” value was 55.9%. `C=C[C@]1(C)C[C@@H](OC(=O)CS[C@@H]2C[C@H]3CC[C@@H](C2)N3C)[C@]2(C)[C@H](C)CC[C@]3(CCC(=O)[C@H]32)[C@@H](C)[C@@H]1O` was tested, and the “% inhibition of asexual blood stage proliferation” value was 104%. For `CCCCCCC1c2ccc(O)cc2Oc2cc(O)ccc21`, the “% inhibition of asexual blood stage proliferation” value was 12.9%. For `O=C(NCc1ncc(C(F)(F)F)cc1Cl)c1c(Cl)cccc1Cl`, the “% inhibition of asexual blood stage proliferation” value was 1.98%. In the case of `CN(C)CCNC(=O)c1cccc2cccnc12`, the “% inhibition of asexual blood stage proliferation” value is reported as -0.35%. `CC(C)CCN1C(=O)C(C2=NS(=O)(=O)c3cc(NS(C)(=O)=O)ccc3N2)=C(O)[C@@H]2[C@H]3CC[C@H](C3)[C@@H]21` was tested, and the “% inhibition of asexual blood stage proliferation” value was 56.6%. With `CC(C)(C)c1ccc(C(=O)NC(=O)N2CCCc3ccccc32)cc1` the “% inhibition of asexual blood stage proliferation” value was -5.88%. In the case of `Cc1nc2ccc(Oc3ccccc3)cc2c2c1CCN2CCc1ccccc1`, the “% inhibition of asexual blood stage proliferation” value is reported as 110%. For `Cc1c(OCC(F)(F)F)ccnc1CS(=O)c1nc2ccccc2[nH]1` (stereo unspecified), the “% inhibition of asexual blood stage proliferation” value was 95.5%. `O=C(CP(=O)(O)O)NCCc1cccc(Oc2ccccc2)c1` was tested, and the “% inhibition of asexual blood stage proliferation” value was 29.5%. For `N[C@@H]1CN(c2c(F)cc3c(=O)c(C(=O)O)cn([C@@H]4C[C@@H]4F)c3c2Cl)CC12CC2`, the “% inhibition of asexual blood stage proliferation” value was 99.6%. `CCOC(=O)Nc1cc(NC(C)CC(C)CN(CC)CC)c2nc(-c3ccccc3)c(-c3ccccc3)nc2n1` (stereo unspecified) was tested, and the “% inhibition of asexual blood stage proliferation” value was 54.6%. With `O=S(=O)(NCB(O)O)c1cc2c(Cl)ccc(Cl)c2s1` the “% inhibition of asexual blood stage proliferation” value was -8.49%. With `CN(C)CC(=O)Nc1ccc2[nH]c(=O)c3ccccc3c2c1` the “% inhibition of asexual blood stage proliferation” value was 32.5%. In the case of `Cc1nc(-c2ccc(C3N(C)c4ccc(F)cc4C(=O)N3c3ccccc3)s2)cs1` (stereo unspecified), the “% inhibition of asexual blood stage proliferation” value is reported as 72.5%. In the case of `CCc1cc(Nc2cc(=O)n(CCN3CCN(C(=O)c4ccccc4)CC3)c(=O)[nH]2)ccc1C`, the “% inhibition of asexual blood stage proliferation” value is reported as 61.3%. In the case of `CCOC(=O)N[C@@H]1CC[C@@H]2[C@@H](C1)C[C@H]1C(=O)O[C@H](C)[C@H]1[C@H]2/C=C/c1ccc(-c2cccc(F)c2)cn1`, the “% inhibition of asexual blood stage proliferation” value is reported as 71.5%. For `O=C(N[C@H](Cc1cccc2ccccc12)C(=O)NCCc1c[nH]cn1)C1Cc2ccccc2C1`, the “% inhibition of asexual blood stage proliferation” value was 81.3%. `Cc1nc(N(C)C(=O)Cc2ccc(-c3ccccn3)cc2)sc1S(N)(=O)=O` was tested, and the “% inhibition of asexual blood stage proliferation” value was -31.8%. With `COc1ccc(C[C@@H](C)[C@@H](C)Cc2ccc(OC)c(OC)c2)cc1OC` the “% inhibition of asexual blood stage proliferation” value was 63%. `Nc1nnnn1CCOc1c2[nH]c3ccc(Cl)cc3c2cc2c1[nH]c1ccc(Cl)cc12` was tested, and the “% inhibition of asexual blood stage proliferation” value was 95.2%.

Each compound was assayed on Plasmodium falciparum NF54 stage IV/V gametocytes (assay: % inhibition of gametocyte viability (ATP bioluminescence); higher = more inhibition). Settings: 1 µM; 24 h.
Summary of the method: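 Viability of stage IV/V NF54 gametocytes is given as percent inhibition, normalised to control wells in a single run. Gametocytes enriched on density gradients were seeded at 30,000 per well in 96-well plates with compound at 1 or 5 µM and held at 37 °C for 24 h. ATP was then read with the Promega BacTiter Glo bioluminescence system.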
In the case of `Clc1cc2nc(C3CCNCC3)n(Cc3ccc(CNCCc4cnc[nH]4)cc3)c2cc1Cl`, the “% inhibition of gametocyte viability” value is reported as under 0%. In the case of `O=c1cc(OCc2ccccc2)ccn1Cc1ccccc1`, the “% inhibition of gametocyte viability” value is reported as under 0%. `Cc1cc(CCCOc2c(C)cc(-c3noc(C(F)(F)F)n3)cc2C)on1` was tested, and the “% inhibition of gametocyte viability” value was 4.65%. For `CCC(C)n1ncn(-c2ccc(N3CCN(c4ccc(OCC5COC(Cn6cncn6)(c6ccc(Cl)cc6Cl)O5)cc4)CC3)cc2)c1=O` (stereo unspecified), the “% inhibition of gametocyte viability” value was 3.02%. For `O=C(O)c1ccccc1Sc1ncnc2sc3c(c12)CCC3`, the “% inhibition of gametocyte viability” value was 2.23%. `Cc1nc(Nc2ccc(F)cc2)nc(N2CCc3ccccc3C2C)c1C` (stereo unspecified) was tested, and the “% inhibition of gametocyte viability” value was under 0%. For `NC(=O)c1nccn([C@@H]2O[C@H](CO)[C@@H](O)[C@H]2O)c1=O`, the “% inhibition of gametocyte viability” value was under 0%. With `Nc1nc(F)nc2c1ncn2[C@H]1O[C@@H](CO)[C@H](O)[C@@H]1O` the “% inhibition of gametocyte viability” value was 11.1%. For `NC(=S)N/N=C/c1ncccc1N`, the “% inhibition of gametocyte viability” value was under 0%. `CCCC1(C2CC2)c2cc(Cl)ccc2NC(=O)N1C` (stereo unspecified) was tested, and the “% inhibition of gametocyte viability” value was under 0%. With `COc1cc(C(C(=O)NC2CCCCC2)N(C(=O)Cc2c[nH]c3ccccc23)c2ccc(C(C)C)cc2)cc(OC)c1OC` (stereo unspecified) the “% inhibition of gametocyte viability” value was under 0%. `Oc1cccc(C(Nc2nccs2)c2ccc3cccnc3c2O)c1` (stereo unspecified) was tested, and the “% inhibition of gametocyte viability” value was under 0%. In the case of `COc1ccc(C)cc1NC(=O)c1ccc(S(=O)(=O)N2CCCCC2)cc1`, the “% inhibition of gametocyte viability” value is reported as under 0%. In the case of `CCC[C@H](NC(=O)[C@@H]1[C@H]2CCC[C@H]2CN1C(=O)[C@@H](NC(=O)[C@@H](NC(=O)c1cnccn1)C1CCCCC1)C(C)(C)C)C(=O)C(=O)NC1CC1`, the “% inhibition of gametocyte viability” value is reported as 6.88%. With `O=C(CSc1nnc(Br)n1-c1ccc(C2CC2)c2ccccc12)Nc1ccc(C(=O)O)cc1Cl` the “% inhibition of gametocyte viability” value was under 0%. With `CC(C)(C)c1ccc(C(Cn2cccc(C(F)(F)F)c2=O)NC2Cc3ccccc3C2)cc1` (stereo unspecified) the “% inhibition of gametocyte viability” value was under 0%. `O=C1NC(=O)C(Br)=C1Br` was tested, and the “% inhibition of gametocyte viability” value was 0.158%. In the case of `CC(C)Nc1nc2cc(Cl)c(Cl)cc2n1[C@H]1O[C@@H](CO)[C@H](O)[C@@H]1O`, the “% inhibition of gametocyte viability” value is reported as under 0%. With `C=C[C@]1(C)C[C@@H](OC(=O)CS[C@@H]2C[C@H]3CC[C@@H](C2)N3C)[C@]2(C)[C@H](C)CC[C@]3(CCC(=O)[C@H]32)[C@@H](C)[C@@H]1O` the “% inhibition of gametocyte viability” value was 1.57%. In the case of `CCCCCCC1c2ccc(O)cc2Oc2cc(O)ccc21`, the “% inhibition of gametocyte viability” value is reported as 4.64%. With `O=C(NCc1ncc(C(F)(F)F)cc1Cl)c1c(Cl)cccc1Cl` the “% inhibition of gametocyte viability” value was under 0%. With `CN(C)CCNC(=O)c1cccc2cccnc12` the “% inhibition of gametocyte viability” value was under 0%. `CC(C)CCN1C(=O)C(C2=NS(=O)(=O)c3cc(NS(C)(=O)=O)ccc3N2)=C(O)[C@@H]2[C@H]3CC[C@H](C3)[C@@H]21` was tested, and the “% inhibition of gametocyte viability” value was under 0%. For `CC(C)(C)c1ccc(C(=O)NC(=O)N2CCCc3ccccc32)cc1`, the “% inhibition of gametocyte viability” value was under 0%. For `Cc1nc2ccc(Oc3ccccc3)cc2c2c1CCN2CCc1ccccc1`, the “% inhibition of gametocyte viability” value was 20.1%. For `Cc1c(OCC(F)(F)F)ccnc1CS(=O)c1nc2ccccc2[nH]1` (stereo unspecified), the “% inhibition of gametocyte viability” value was under 0%. In the case of `O=C(CP(=O)(O)O)NCCc1cccc(Oc2ccccc2)c1`, the “% inhibition of gametocyte viability” value is reported as 2.33%. In the case of `N[C@@H]1CN(c2c(F)cc3c(=O)c(C(=O)O)cn([C@@H]4C[C@@H]4F)c3c2Cl)CC12CC2`, the “% inhibition of gametocyte viability” value is reported as under 0%. In the case of `CCOC(=O)Nc1cc(NC(C)CC(C)CN(CC)CC)c2nc(-c3ccccc3)c(-c3ccccc3)nc2n1` (stereo unspecified), the “% inhibition of gametocyte viability” value is reported as 28%. In the case of `O=S(=O)(NCB(O)O)c1cc2c(Cl)ccc(Cl)c2s1`, the “% inhibition of gametocyte viability” value is reported as under 0%. `CN(C)CC(=O)Nc1ccc2[nH]c(=O)c3ccccc3c2c1` was tested, and the “% inhibition of gametocyte viability” value was 11.1%. For `Cc1nc(-c2ccc(C3N(C)c4ccc(F)cc4C(=O)N3c3ccccc3)s2)cs1` (stereo unspecified), the “% inhibition of gametocyte viability” value was under 0%. `CCc1cc(Nc2cc(=O)n(CCN3CCN(C(=O)c4ccccc4)CC3)c(=O)[nH]2)ccc1C` was tested, and the “% inhibition of gametocyte viability” value was under 0%. With `CCOC(=O)N[C@@H]1CC[C@@H]2[C@@H](C1)C[C@H]1C(=O)O[C@H](C)[C@H]1[C@H]2/C=C/c1ccc(-c2cccc(F)c2)cn1` the “% inhibition of gametocyte viability” value was 17.7%. `O=C(N[C@H](Cc1cccc2ccccc12)C(=O)NCCc1c[nH]cn1)C1Cc2ccccc2C1` was tested, and the “% inhibition of gametocyte viability” value was 2.29%. For `Cc1nc(N(C)C(=O)Cc2ccc(-c3ccccn3)cc2)sc1S(N)(=O)=O`, the “% inhibition of gametocyte viability” value was 4.11%. In the case of `COc1ccc(C[C@@H](C)[C@@H](C)Cc2ccc(OC)c(OC)c2)cc1OC`, the “% inhibition of gametocyte viability” value is reported as under 0%. In the case of `Nc1nnnn1CCOc1c2[nH]c3ccc(Cl)cc3c2cc2c1[nH]c1ccc(Cl)cc12`, the “% inhibition of gametocyte viability” value is reported as under 0%.

Reference: the supplement of paper PMC7801607
